Source: PubChem (several laboratories)
In the library only some 2.4% were active in any assay of this set; here they are far more common.
APOBEC3A inh: APOBEC3A ssDNA deaminase inhibitors, primary screen, selectivity assay for APOBEC3G inhibitor project, biochemical, FAM/TAMRA oligo cleavage fluorescence | 0.41% of 330,000 active | AID 493011, 2011 | inhibition, % at 20 µM | recombinant A3A, FAM/TAMRA ssDNA deamination fluorescence | DNA dC->dU-editing enzyme APOBEC-3A (Homo sapiens), P31941;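 active = at least 40% inhibition at 20 µM here, with at most 30% in a related deaminase screen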;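 note: plate controls were A3A with DMSO for no effect and wells lacking A3A enzyme for full effect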
APOBEC3G inh: APOBEC3G DNA deaminase inhibitors, primary screen, biochemical, fluorescence, single-stranded DNA substrate, uHTS; DNA dC->dU-editing enzyme APOBEC-3G (Homo sapiens), Q9HC16; recombinant A3G, ssDNA deamination FAM/TAMRA fluorescence; inhibition, % at 20 µM; 0.28% of 330,000 active; AID 493012, 2011;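 active = inhibition of at least 40% at 20 µM, with no more than 30% in the related APOBEC3A deaminase screen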;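 note: plate controls were DMSO wells with A3G for no effect and wells lacking A3G enzyme for full effect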
ADAM10 inh: human ADAM10 inhibitors, primary screen, biochemical, QFRET, HTS | 0.62% of 370,000 active | recombinant ADAM10, EDANS/DABCYL FRET peptide cleavage, 3 h | inhibition, % at 7 µM;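 active = inhibition above a per-campaign cutoff equal to the mean of compounds falling between control-based bounds plus 3 SD, cut at about 20% in these data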;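 note: 0% = DMSO wells while the 100% control is not disclosed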
Target sequence (O14672 214-748 limits assumed): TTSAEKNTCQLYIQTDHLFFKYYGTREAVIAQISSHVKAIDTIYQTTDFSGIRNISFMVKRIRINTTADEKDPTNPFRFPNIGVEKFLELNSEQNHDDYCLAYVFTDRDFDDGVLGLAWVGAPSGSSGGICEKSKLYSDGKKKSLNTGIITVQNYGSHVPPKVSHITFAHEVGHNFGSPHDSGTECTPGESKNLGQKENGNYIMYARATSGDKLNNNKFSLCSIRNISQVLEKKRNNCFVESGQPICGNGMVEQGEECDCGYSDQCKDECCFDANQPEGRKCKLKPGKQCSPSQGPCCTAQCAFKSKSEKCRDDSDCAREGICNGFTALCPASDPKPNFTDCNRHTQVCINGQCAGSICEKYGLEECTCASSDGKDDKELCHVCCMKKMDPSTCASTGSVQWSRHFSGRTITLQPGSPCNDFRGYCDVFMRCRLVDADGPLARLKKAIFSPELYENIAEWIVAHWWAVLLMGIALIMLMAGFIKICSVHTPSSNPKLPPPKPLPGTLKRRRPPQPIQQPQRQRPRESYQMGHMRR
ADAM17 inh: ADAM17 inhibitors, primary screen, biochemical, QFRET. Disintegrin and metalloproteinase domain-containing protein 17 (Homo sapiens), P78536. recombinant ADAM17, EDANS/DABCYL FRET peptide cleavage. inhibition, % at 6.95 µM. 0.83% of 370,000 active. AID 720648, 2013;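 active = inhibition above the mean of compounds lying between control limits plus 3 SD, set per campaign, cut at about 8.5% in these data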;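 note: 0% = DMSO-only wells as the low control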
NRP1-CendR mod: modulators of CendR peptide binding to NRP-1, primary screen, biochemical, fluorescence polarization, uHTS; Neuropilin-1 (Homo sapiens), O14786; FAM-RPARPAR peptide binding to NRP-1; inhibition, % at 25 µM; 0.85% of 360,000 active; AID 602438, 2012;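 active = inhibition or corrected inhibition above about 18%, plus a signal ratio from 0.5 to 1.5, limit read from the data, passing the limit was not always enough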
Active calls of the source: *; . = no result shown; ! = not active in a repeat.

SMILES	APOBEC3A inh	APOBEC3G inh	ADAM10 inh	ADAM17 inh	NRP1-CendR mod
COC(=O)c1sccc1NC(=O)c1ccccc1	0.9	-1.5	16.9	-2.7	-4.1
O=C(NCCCN1CCCCCC1)c1ccc(CS(=O)(=O)Cc2ccccc2F)o1	.	.	1.1	-0.8	29.5*
COc1ccc(NC(=O)NNC(=O)C(O)(c2ccccc2)c2ccccc2)cc1	-2.4	-8.8	10.7	4.8	28.2*
COc1ccc(OC)c(NC(=O)Nc2ccc(O)c3ccccc23)c1	-4.3	1.6	-22.1	-6.2	25.2*
Cc1nc2ccc(S(=O)(=O)NCC(=O)N(C)Cc3ccccc3)cc2s1	-4.1	-17.6	4.8	-0.4	26.0*
O=C(COC(=O)C12CC3CC(CC(C3)C1)C2)NCc1ccccc1	-4.2	-8.1	-8.5	2.0	15.6
CC(C)Cc1nnc(NC(=O)CCC(=O)N2CCCCC2)s1	0.2	0.6	1.5	1.6	18.2*
COc1ccc(NC(=O)N(C)C[C@H]2Oc3c(NC(=O)Nc4ccc(C(F)(F)F)cc4)cccc3C(=O)N([C@H](C)CO)C[C@@H]2C)cc1	-0.9	8.4	19.1	9.9*	-1.7
COc1cc(C(=O)NCc2ccncc2)cc(OC)c1OC	-0.1	-5.1	5.4	-0.3	-0.3
CC(C)(C)OC(=O)C[C@@H]1C/C=C\C[C@@H](CC(=O)N(CCO)Cc2ccccc2)C(=O)NCCOC1=O	2.9	-0.7	-0.9	0.4	0.9
CCn1nc(C)c(CN2CCC(n3nccc3NC(=O)Cc3ccccc3)CC2)c1C	-2.3	-5.0	-9.9	-5.6	20.7*
COC(=O)c1ccc(CN(c2ccccn2)S(=O)(=O)c2ccccc2)cc1	.	.	-102.3	-31.6	-3.8
CCOc1ccc(-n2c(SCC(=O)c3ccc4ccccc4c3)nnc2-c2ccco2)cc1	.	.	6.2	2.1	.
O=c1c2ccccc2sn1-c1ccc(Cl)cc1	.	.	-4.1	4.9	-18.9
CC(C)(C)CCN1CCC[C@H](NC(=O)COc2ccc(F)c(Cl)c2)C1	.	.	-7.3	-5.3	.
Nc1ccc(O)c2c1C(=O)c1ccccc1C2=O	94.2	75.7	0.8	0.3	33.9*
C[C@@H]1CN([C@@H](C)CO)C(=O)c2cccc(NS(C)(=O)=O)c2O[C@H]1CN(C)Cc1ccc(C(=O)O)cc1	-2.5	-3.4	-9.7	-3.7	25.6*
COC(=O)c1cc(C)nc2c1c(C)nn2-c1ccccc1	-1.5	-2.5	-29.1	-0.9	-7.6
CC(C)C(Nc1ccc(S(=O)(=O)N2CCOCC2)cc1[N+](=O)[O-])C(=O)O (stereo not given)	-3.2	-6.0	-0.5	-2.6	27.6*
Oc1ccc(/C=N/Nc2cc(N3CCOCC3)nc(N3CCOCC3)n2)cc1O	-1.1	-4.6	-40.3	-14.3	25.7*
C#CCCOC(=O)N1C2=NC(C(=O)OC)=C(C(=O)OC)[C@@H]3N(C)c4ccccc4[C@]23C[C@H]1CO	-2.9	-5.5	7.5	1.0	26.1*
OCCOCCN1CCN(C2=Nc3ccccc3Sc3ccccc32)CC1	-0.2	-6.5	-8.5	-6.3	2.0
O=C(OCC#CCSc1nnc(-c2cccc3ccccc23)o1)c1ccsc1	.	.	-44.4	-11.1	.
Cc1cc2cc(CNC(=O)c3ccco3)ccc2n1C	14.6	23.1	-20.6	-1.1	30.7*
COc1cccc(NC(=O)COC(=O)c2ccc3c(c2)OCCO3)c1	.	.	-18.2	4.2	1.6
O=C1C=CC(=O)c2c(O)c(N3CCN(CCO)CC3)c(Cl)c(O)c21	.	.	-52.8	-16.1	55.2*
CCOc1ccc(NC(=O)NNC(=O)c2ccc3ccccc3c2O)cc1	17.9	-2.0	-304.0	-92.6	25.5*
O=C(N1CCOCC1)N1CC[C@H]2[C@H](CCCN2Cc2ccccc2)C1	.	.	-1.6	-3.9	.
N#Cc1ccc(NC(=O)Cn2c3[n+](c4ccc(C(F)(F)F)cc42)CCCCC3)cc1	52.7	49.3	-1.7	-6.9	-0.6
O=C(CCS(=O)(=O)c1ccc(Br)s1)N1CCc2ccccc21	0.8	-6.3	-6.8	-0.1	34.3*
